PubChem BioAssay
Active and inactive are the calls of the source. Unless noted, no rule for the calls is given here.

Legend:
[1] = liver-stage malaria parasite load reduction – cell-based, known kinase inhibitor set, luminescence, hepatoma host viability (AID 624392); settings: Plasmodium liver stage in hepatoma cells, luciferase luminescence, concentration not given here; liver cell % of control: measured here: host liver cell viability; parasite % of control: stronger effect = lower value;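 also: infected cells incubated roughly two days before readout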
[2] = altered dexamethasone sensitivity, NF-kB reporter, cell-based, luciferase, IL-1B stimulus (AID 624486); settings: IL-1B + dexamethasone, luminescence; percent of negative control (+Dex): actives lie on both sides, concentration not given here; z-score: measured here: IL-1B alone, no Dex;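 as to percent of negative control (+Dex): 100% = mean signal of vehicle control wells on the plate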
[3] = C. elegans survival during P. aeruginosa infection – whole organism (AID 651566);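 also: tested at 14 µM; sign flipped so higher z means a lower ratio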; settings: C. elegans killed by P. aeruginosa, survival ratio
[4] = pro-inflammatory signaling induction in mouse macrophages – cell-based, murine, luminescence (AID 652131); settings: murine macrophage pro-inflammatory reporter, stronger effect = higher value
[5] = inducers of IRF3 signaling, differentiated THP-1 – cell-based, PMA-stimulated THP-1, luminescence (AID 1053176); settings: PMA-differentiated THP-1, IRF3 reporter luminescence; stronger effect = higher value
[6] = MELAS cybrid and Rieske KO viability enhancers – cell-based, MELAS cybrids, Rieske KO mouse fibroblasts, CellTiter-Glo, primary screen (AID 1508586;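 active = mean z-score across replicates of 1.96 or higher in either the MELAS or the Rieske mutant cell line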;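 also: z relative to plate mean and SD of compound and empty wells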); settings: low glucose
[7] = Wnt pathway potentiators raising nuclear beta-catenin – imaging, WNT3A-conditioned medium, mouse C2C12, NPC library, primary screen (AID 1117326; in the data active = nuclear beta-catenin stimulation mostly above about 4.2%, no sharp cut-off; inactive = mostly below about 10%); settings: stronger effect = higher value
[8] = stimulators of insulin release from INS-1E, primary screen, cell-based, 5 mM glucose, NPC library (AID 1117329;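 active = compound raises insulin release from rat beta cells at 5 mM glucose, no numeric limit stated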); settings: rat INS-1E insulin secretion, at 10 µM, stronger effect = higher value
[9] = growth inhibition of GSK3B-pretreated HCT116 cells – cell-based, CellTiter-Glo, 0.2 to 20 µM (AID 1117336;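 active = compounds lowering colon cancer cell viability after pretreatment blocking the GSK3B kinase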); settings: HCT116 viability after GSK3B inhibitor, at 20 µM, stronger effect = higher value
[10] = inhibition of endothelial tube formation, primary screen, imaging, VEGF stimulated, CD31 staining, tube area, NPC library (AID 1117340;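 active = compound that reduces growth-factor-driven endothelial tube area in a mixed cell culture, no cutoff stated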); settings: VEGF-stimulated ADSC/ECFC co-culture, at 10 µM, stronger effect = higher value
[11] = GLP1 release stimulators, primary, NCI-H716, NPC library (AID 1117341;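 active = compound raises GLP1 secretion from the human gut endocrine cells, with no numeric limit stated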); settings: NCI-H716 cells, at 10 µM, stronger effect = higher value
[12] = HCT116 colon cancer cell growth inhibition, primary screen, CellTiter-Glo luminescence, NPC library (AID 1117342;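 active = compounds that lower survival of HCT116 colon cancer cells in the luminescence readout, no numeric limit stated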); settings: at 20 µM (top of the series)
[13] = reduced SW480 viability measured with CellTiter-Glo, NPC library, primary (AID 1117343;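 active = compounds that lower viability of the colon cancer cells in the luminescence readout, with no numeric limit stated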); settings: CellTiter-Glo luminescence; at 20 µM (top of the series)
[14] = NPC library primary testing for decreased DLD-1 cell viability via CellTiter-Glo (AID 1117346;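 active = compounds that lower survival of DLD-1 colon cancer cells in the luminescence readout, no cutoff given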); settings: DLD-1 viability, CellTiter-Glo luminescence; at 20 µM (top of the series)
[15] = MELAS cybrid survival, CellTiter-Glo 48 h, stronger effect = higher value
[16] = Rieske KO mouse fibroblast survival, CellTiter-Glo 72 h

Compound | liver cell % of control [1] | parasite % of control [1] | percent of negative control (+Dex) [2] | z-score [2] | z-score [3] | z-score [4] | fraction signal [5] | z-score [6, 15] | z-score [6, 16] | nuclear beta-catenin stimulation ([7]; at 10 µM) | nuclear beta-catenin stimulation ([7]; stimulation, at 2 µM) | insulin secretion stimulation [8] | viability decrease [9] | tube area decrease [10] | GLP1 secretion stimulation [11] | inhibition of viability [12] | viability decrease (inhibition) [13] | viability decrease (inhibition) [14]
CC(C)(C)c1ccc(Oc2nccc(-c3c(-c4ccc(F)cc4)ncn3C3CCNCC3)n2)cc1 | 81.4% | 76.7% (inactive) | 106% (inactive) | 0.75 | 0.215 (inactive) | -0.618 (inactive) | 0 (inactive) | -0.424 (inactive) | 0.0471 | – | – | – | – | – | – | – | – | –
COc1ccccc1Oc1nccc(-c2c(-c3ccc(F)cc3)ncn2C2CCNCC2)n1 | 89.7% | 136% (inactive) | 104% (inactive) | 0.275 | 0.105 (inactive) | 0.324 (inactive) | 0.001 (inactive) | -0.339 (inactive) | -0.367 | – | – | – | – | – | – | – | – | –
N#Cc1c(NC(=O)c2cccc3ccccc23)sc2c1CCCN2C(=O)C1CC1 | 190% | 15.9% (inactive) | 106% (inactive) | -0.12 | -0.17 (inactive) | -0.734 (inactive) | 0.002 (inactive) | -0.726 (inactive) | -0.0978 | – | – | – | – | – | – | – | – | –
CS(=O)(=O)CCN(CC#N)Cc1ccc(-c2ccc3ncnc(Nc4ccc(OCc5cccc(F)c5)c(Cl)c4)c3c2)o1 | 98.1% | 143% (inactive) | 82% (inactive) | -0.4 | 0.225 (inactive) | 0.25 (inactive) | 0.001 (inactive) | -0.391 (inactive) | -0.288 | – | – | – | – | – | – | – | – | –
NC(=O)CC[C@@H](N)C(=O)O | – | – | – | – | – | – | – | – | – | 2.1% (inactive) | 3.8% | -0.7% (inactive) | -14.2% (inactive) | 15.2% (inactive) | -0.1% (inactive) | 2.55% (inactive) | 11.4% (inactive) | -7.9% (inactive)
COc1ccc(/C=C/C(=O)c2ccc(OC)cc2OC)cc1 | – | – | – | – | – | – | – | – | – | 7.4% (inactive) | -0.5% | 2.6% (inactive) | 77.7% (active) | 54.9% (active) | -6.1% (inactive) | 58.1% (active) | 94.5% (active) | 81.6% (active)
CCn1ccc(NS(=O)(=O)c2ccc(N)cc2)nc1=O | – | – | – | – | – | – | – | – | – | 1.9% (inactive) | 1.4% | 3.4% (inactive) | -22.1% (inactive) | 11.6% (inactive) | 2.7% (inactive) | -54.2% (inactive) | -2.8% (inactive) | -26.4% (inactive)
CCOC(=O)CN1CCCC1=O | – | – | – | – | – | – | – | – | – | 1.9% (inactive) | 21% | 2.1% (inactive) | 1.1% (inactive) | -17.2% (inactive) | -1.8% (inactive) | -0.8% (active) | -15.1% (inactive) | 1% (inactive)
COc1cc2ncn(-c3cc(O[C@@H](C)c4ccccc4Cl)c(C(N)=O)s3)c2cc1OC | 100% | 110% (inactive) | 124% (inactive) | 2.36 | -0.555 (inactive) | -0.639 (inactive) | -0.002 (inactive) | -0.552 (inactive) | 0.815 | – | – | – | – | – | – | – | – | –
CCS(=O)(=O)c1ccc(OC)c(Nc2ncc(-c3cccc(F)c3)o2)c1 | 140% | 19.6% (inactive) | 84.5% (inactive) | -0.335 | -0.615 (inactive) | -0.303 (inactive) | -0.0005 (inactive) | 1.69 (inactive) | -0.478 | – | – | – | – | – | – | – | – | –
N#Cc1c(NC(=O)c2ccc(F)c3ccccc23)sc2c1CCCC2 | 93.8% | 163% (inactive) | 118% (inactive) | 0.625 | 1.47 (inactive) | -1.25 (inactive) | 0.0065 (inactive) | -0.605 (inactive) | 0.108 | – | – | – | – | – | – | – | – | –
